According to PubChem BioAssay AID652126 (The Scripps Research Institute Molecular Screening Center, 2013):
Out of some 370,000 compounds screened, about 3,700 (1%) were called active.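 The calls were made as follows: active = activation above the mean over all tested compounds plus 3 SD (cut at about 0.9% in these data); inactive = the rest.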 Many of the other results were omitted from the sample, so actives are more common in it than they were.

Tested on: Nuclear hormone receptor DAF-12 (Strongyloides stercoralis)
Assay: S. stercoralis DAF-12 nuclear receptor activators, primary screen, cell-based, luminescence, HEK293, GRIP1 co-expression, lit1-tk-luc (AID 652126);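 also: 0% = DMSO-only wells and 100% = 3 µM delta7-dafachronic acid wells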
Settings: HEK293 ssDAF-12/GRIP1 lit1-tk-luc reporter, at 6.8 µM, active compounds read high, % of 3 µM dafachronic acid response

activation, inactive:
CC(c1c[nH]c2ccccc12)c1c(-c2ccccc2)n(C)c2ccccc12 (configuration not stated) -0.45%, COc1ccnc(NC(=S)N2CCN(c3ncc(C(F)(F)F)cc3Cl)CC2)c1 -1.56%, COc1ccc(Br)cc1CN1CCN(C(=O)c2cccc(OC)c2OC)CC1 -0.37%, COc1ccccc1CNS(=O)(=O)c1cc(C(=O)NCc2ccccn2)c(Cl)cc1Cl -1.13%, O=C(N1CCOCC1)N1CC[C@H]2[C@H](CCCN2Cc2ccc(F)cc2)C1 -1.48%, Cc1cc(C)n2ncc(C(=O)Nc3ccc4c(c3)OCCO4)c2n1 -1.35%, CC1=C(N2CCN(c3ncccn3)CC2)CCC1=O -1.32%, Cc1ccc(C(=O)N/N=C/c2sc(=O)n(Cc3cccc(C(=O)O)c3)c2Cl)cc1 0.05%, Cn1c(=O)c(Sc2ccc(Cl)cc2)c(O)c2ccccc21 0.04%, COc1ccc(CC(=O)NCc2nnc(SCC(=O)Nc3ncc(C)s3)n2C)cc1 -1.52%, CCOC(=O)C(NC(=O)CC(C)C)(Nc1sc2c(c1C(N)=O)CCCC2)C(F)(F)F (configuration not stated) -0.54%, C=C1C(C(C)C)N(C)C2=NC(c3ccccc3)CC(=O)N12 (configuration not stated) -1.49%, Cc1ccc(C2=CCN(C)C(=O)N2c2ccc(Cl)cc2)cc1 -0.59%, O=C(CN1CCc2ccccc2C1)Nc1cccc(S(=O)(=O)N2CCOCC2)c1 -0.91%, CC(C)(C)OC(=O)NCc1cc(F)ccc1/C=C/S(=O)(=O)NCCc1ccccc1 -1.87%, O=S(=O)(NC1CCCCC1)c1ccc(F)c2ccccc12 -1.61%, COc1ccc(-n2c(SCC(=O)Nc3ccccc3-c3ccccc3)nnc2-c2cccnc2)cc1 -1.34%, O=S1(=O)c2c(cccc2N2CCSCC2)Oc2ccccc2CN1Cc1cn(Cc2ccc(F)cc2)nn1 -1.43%, N[C@@H](Cc1ccccc1)C(=O)N1CCC[C@@H]1C(=O)N1CCC2CCN(S(=O)(=O)c3ccccc3)CC21 (some centres not stated) -0.75%, CCN(CC)C(=O)CC[C@H]1CC[C@]2(CCCN(Cc3ccc(Cl)cc3)C2)O1 -0.21%, C=CS(=O)(=O)N(Cc1nnn(Cc2ccccc2)c1Br)[C@H](C(=O)OC)C(C)C -1.75%, Nc1nonc1C(=O)NCCc1ccccc1 -1.42%, Cn1c(SCC(=O)c2ccccc2)ncc(C(=O)Nc2ccc(F)cc2)c1=O -0.84%, COc1ccc(CN2C(=O)N3Cc4cc(OC)ccc4C3CS2(=O)=O)cc1 (configuration not stated) -1.71%, O=C(Cn1cnc([N+](=O)[O-])n1)NCCc1ccccc1 -1.02%, O=C1CC[C@@]23CCCN2C(=O)CCC[C@H]3[C@H]1Cc1ccccc1 -1.31%, Cc1ccc(OCc2nnc(SC3CCc4ccccc4C3=O)n2C)cc1 (configuration not stated) -0.36%, COc1cncc(-c2cnc3sc(NCCc4ccccn4)nn23)c1 -1.45%, O=C1CCC2(CCC(c3ccc(Cl)cc3)CC2)N1CCO (configuration not stated) -1.42%, COc1ccc(C(=O)OCC(=O)NCC2CCCO2)cc1[N+](=O)[O-] (configuration not stated) -1.82%, COc1cccc(/C=C2\CC3(OC(C)=O)CCCN2C3)c1 (configuration not stated) -1.47%, Cc1ccc2nc(SCc3nnc(-c4ccccc4[N+](=O)[O-])o3)c(C#N)cc2c1 -1.27%, CCOC(=O)C1=C(C)NC2=C(C(=O)CC(C)(C)C2)C1c1ccc2c(c1)OCO2 (configuration not stated) -1.32%, O=C(Cn1c(-c2ccc(Cl)cc2)noc1=O)N1CCN(c2ccccc2F)CC1 -0.84%, CC(C)(C)NC(=O)Cn1cnc2cc([N+](=O)[O-])ccc2c1=O -1.52%, CCCNC(=O)Nc1ccc2c(c1)C(=O)N(C)[C@H]1CC[C@H](CC(=O)NCC3CCCCC3)O[C@@H]1CO2 -1.84%, COC(=O)[C@@]12CCCCC=C1N(CCc1ccc(Cl)cc1)C(=O)[C@H]2CC(=O)NCc1ccc(OC)c(OC)c1 -1.91%, CC(C)[C@@H]1NC(=O)c2cc([N+](=O)[O-])cc(I)c2NCCC[C@@H](C(=O)NC(CC(=O)O)C(N)=O)NC(=O)[C@H](CO)NC1=O (some centres not stated) -1.32%, CC(C)Cc1cc(C(=O)Nc2cc(Br)ccc2O)no1 -1.29%, CCOc1ccc(CCNC(=O)C2=C(C)C(=O)OC23CCC(C)CC3)cc1OCC (configuration not stated) -0.29%, COc1ccc(CN2C/C(=C/c3ccccc3)N3C(=O)C[C@@H](c4ccccc4)N=C23)c(OC)c1 -1.31%, O=C(CSc1nnc(-c2ccccn2)n1-c1ccccc1)Nc1ccc2cn[nH]c2c1 -0.07%, Cc1nc(CNc2ncnc3ccc(-c4ccc5c(c4)OCO5)cc23)cs1 -1.38%, COc1ccccc1S(=O)(=O)NCc1ccc(C(=O)N(C)Cc2ccc(F)cc2)cc1 -1.02%, COC(=O)C1CN(CCc2ccccc2)CCS(=O)(=O)N1Cc1ccc(F)cc1 (configuration not stated) -0.95%, CCOc1ccc(Oc2c(Cl)cnn(-c3ccc(C)cc3)c2=O)cc1 -1.17%, CN(C(N)=NC(=O)/C=C/c1ccccc1)C(C#Cc1ccccc1)Cc1ccccc1 (configuration not stated) -1.31%, CC(C)c1cccc(-c2csc(C(O)c3ccccc3)n2)c1 (configuration not stated) -1.41%, O=C(Nc1ccccc1)O/N=C1/CCCc2occc21 -1.48%, CN(CCO)S(=O)(=O)c1ccc2c(c1)C(=O)c1cc(S(=O)(=O)N(C)CCO)ccc1-2 -1.38%, COc1ccc(C(=O)Nc2ccnn2C2CCN(Cc3ccncc3)CC2)cc1 -0.78%, COC(=O)Cc1cc(=O)oc2c(C)c(O)ccc12 -1%, COC[C@@H]1CCCN1c1ccc2c(c1)O[C@H](C)CCN(C1CC1)S2(=O)=O -1.91%, O=C(c1ccccc1)c1ccc(-c2ccccc2C(=O)NC2CCCCN(Cc3ccc(Cl)cc3)C2=O)cc1 (configuration not stated) -0.93%, Cc1ccc(S(=O)(=O)N2CCN(CC(=O)N/N=C/c3ccc(Br)s3)CC2)cc1 -1.5%, CCC(C)(C)NC(=O)c1cc([N+](=O)[O-])ccc1N1CCCCC1 -1.32%, N#CC(=C1SC=CS1)c1nc(-c2ccccc2)cs1 0.19%, NC(c1csc(NC(=O)Nc2cccc(C(F)(F)F)c2)n1)C1CCCCC1 (configuration not stated) -0.46%, CCC1([N+](=O)[O-])COC(c2ccc(C(C)C)cc2)OC1 (configuration not stated) -0.23%, N#CCCN(C(=O)COC(=O)C1CCN(c2ccc(C(F)(F)F)cn2)CC1)c1ccc(F)cc1 -1.01%, CCCC1CCC2(CCCN2CCOC(=O)NCc2ccccc2)CC1 (configuration not stated) -2.14%, COC(=O)[C@]12C[C@H](CC(=O)NCc3ccccc3)C(=O)N(CCc3ccc(OC)c(OC)c3)C1=C[C@H](C(C)(C)C)O[C@@H]2C -1.28%, COC(=O)[C@H](C(C)C)N(CCCc1cn(Cc2ccccc2)nn1)S(=O)(=O)c1ccc(F)cc1Br -2.17%, COc1cccc(CNC(=O)CNS(=O)(=O)c2ccc3nc(C)sc3c2)c1OC -1.81%, COC(=O)C[C@@H]1CC[C@@H]2[C@@H](COc3ccc(NC(=O)Nc4ccc(F)c(F)c4)cc3C(=O)N2C)O1 -1.37%, O=C(Nc1nnc(-c2ccccc2)o1)c1cccc(S(=O)(=O)N2CCOCC2)c1 -0.75%, CCOC(=O)c1c(/N=C/c2cc(C)ccc2O)sc2c1CCC2 -1.3%, O=C(Nc1cccc(Cl)c1)OC1CC2CC1[C@H]1CCCCN1[C@H]2Cc1ccccc1 (some centres not stated) -1.06%, COC(=O)c1sccc1NC(=O)CCC1CCCC1 -0.73%

activation, active:
CCOC(=O)c1c(NC(=S)Nc2ccccc2C)sc2c1CCC2 1.91%, c1ccc(-c2cc(-c3ccccc3)[nH]n2)cc1 2.27%, Cn1c(NC(=O)c2ccccc2)nc2ccccc21 1.7%, CC(C)NC(=O)CSc1nnc(COc2ccccc2Cl)o1 1.16%, O=C(CN1CCSCC1)N/N=C/c1ccc(Cl)cc1 1.53%, O=C(c1cc(-c2ccc(O)cc2)on1)N1CCOCC1 1.22%, COc1cc2ccccc2cc1C(=O)Nc1ccccc1C 1.32%, Cc1ccc(NC(=O)CN2CCc3ccccc3C2)cc1C 1.3%, CCOC(=O)c1c(N)sc2c1CCCC2=O 1.3%, Cc1c(C(=O)Nc2ccccn2)oc2ccc(Br)cc12 1.84%, O=C(O)c1ccc(N/N=C/c2cn(-c3ccccc3)nc2-c2cccs2)cc1 1.45%, O=[N+]([O-])c1ccc2oc(-c3cccc(O)c3)nc2c1 3.74%, CC(=O)Nc1ccc(NC(=O)COc2ccccc2C(=O)Nc2cccc(Cl)c2Cl)cc1 1.78%, CCC(=O)/C(=C(/O)c1ccccc1)c1nc2ccccc2[nH]1 0.91%, COc1ccc(C2CC(c3cccs3)=Nc3ccccc3S2)cc1OC (configuration not stated) 1.64%, Cc1ccc(OCc2nc3ccccc3n2C)cc1 0.93%, Brc1ccc2nc(N3CCCC3)sc2c1 1.8%, CCN(CCNC(=O)C1=C(C)C(=O)OC12CCC(C)CC2)c1ccccc1 (configuration not stated) 3.96%
